Screens from PubChem BioAssay.
RECQ1 inh = qHTS Assay for Inhibitors of RecQ-Like Dna Helicase 1 (RECQ1); Potency, µM (series often up to 57.3 µM), inactives show top-dose activity, negative = inhibition, most hits filed as inhibitors; RECQ1 DNA unwinding, red fluorescence kinetic read; ATP-dependent DNA helicase Q1 (Homo sapiens), P46063; AID 2549, 2010; 240,000 tested, 0.54% active;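 also: plate controls were vehicle for no effect and no enzyme for full effect; nearly all actives have a fitted effect of over 30% in size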
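RECQ1T1 50 nM; forked duplex (20 bp + 30-nt ss tails) 200 nM, ATP 2 mM final; pH 8.0, 2 mM MgCl2, 2.5 ug/ml poly(dI-dC); 15 min compound preincubation; discontinuous kinetic read over 2 h at RT.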
L3MBTL1 block = qHTS Assay for the Inhibitors of L3MBTL1; AlphaScreen L3MBTL1–H3K9me1 peptide binding; Potency, µM (top dose mostly 57.1 µM), without a hit: at the top dose activity, negative = inhibition, actives largely listed as inhibitors; 230,000 tested, 0.66% active; AID 485360, 2010; also: nearly all actives have a fitted effect of over 60% in size
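Read-out is AlphaScreen signal from streptavidin donor and nickel chelate acceptor beads (10 ug/mL final each) bridging L3MBTL1 (50 nM) and biotinylated K9-monomethylated H3(1-15) peptide (75 nM), after 30 min compound exposure at room temperature.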
FEN1 inh = qHTS Assay for the Inhibitors of Human Flap endonuclease 1 (FEN1); 390,000 tested, 0.35% active; P39748; Recombinant FEN1 flap cleavage, fluorescence, 15 min; Potency, µM (highest dose often 114 µM), for inactives: top-dose activity change, negative = inhibition, actives largely listed as inhibitors; also: nearly all actives have a fitted effect of over 65% in size
Target sequence (P39748 whole entry, looked up): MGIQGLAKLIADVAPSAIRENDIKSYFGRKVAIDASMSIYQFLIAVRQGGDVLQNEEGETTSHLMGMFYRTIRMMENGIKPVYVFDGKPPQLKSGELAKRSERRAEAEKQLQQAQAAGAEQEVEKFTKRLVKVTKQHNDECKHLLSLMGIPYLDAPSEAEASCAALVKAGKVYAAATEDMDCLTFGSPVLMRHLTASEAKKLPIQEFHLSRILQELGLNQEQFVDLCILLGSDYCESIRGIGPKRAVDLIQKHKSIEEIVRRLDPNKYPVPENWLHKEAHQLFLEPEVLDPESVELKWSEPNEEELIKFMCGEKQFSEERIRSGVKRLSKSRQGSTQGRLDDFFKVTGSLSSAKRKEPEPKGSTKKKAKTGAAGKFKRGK
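Read-out was taken twice, immediately and after 15 min, following addition of 50 nM substrate to 10 nM FEN1 that had sat with test compound for 15 min at room temperature. Curves came from a four-parameter Hill model.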
WRN helicase inh = qHTS for Inhibitors of WRN Helicase. Bifunctional 3'-5' exonuclease/ATP-dependent helicase WRN (Homo sapiens), Q14191. WRN helicase unwinding, fluorescent forked duplex, kinetic. Potency, µM (highest dose often 114 µM), inactives show at the top dose activity change, negative = inhibition, usual class: inhibitors. 360,000 tested, 0.46% active; also: nearly all actives have a fitted effect of over 55% in size
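WRN at 20 nM final preincubated with compound 15 min at room temperature; reaction started with 100 nM fluorophore/quencher forked duplex oligonucleotide and 2 mM ATP final. Unwinding followed kinetically by red fluorescence (ex 525, em 598 nm).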
APEX1 inh = qHTS Assay for Inhibitors of the Human Apurinic/apyrimidinic Endonuclease 1 (APE1) | 350,000 tested, 0.35% active | recombinant APE1, TAMRA/BHQ-2 abasic DNA cleavage fluorescence | Potency, µM (series often up to 65.8 µM), inactives show at the highest dose activity change, negative = inhibition, most hits filed as inhibitors | DNA repair nuclease/redox regulator APEX1 (Homo sapiens), P27695;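 also: plate controls were vehicle for no effect and reference inhibitor for full effect; nearly all actives have a fitted effect of over 55% in size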
Target sequence (P27695 whole entry, looked up): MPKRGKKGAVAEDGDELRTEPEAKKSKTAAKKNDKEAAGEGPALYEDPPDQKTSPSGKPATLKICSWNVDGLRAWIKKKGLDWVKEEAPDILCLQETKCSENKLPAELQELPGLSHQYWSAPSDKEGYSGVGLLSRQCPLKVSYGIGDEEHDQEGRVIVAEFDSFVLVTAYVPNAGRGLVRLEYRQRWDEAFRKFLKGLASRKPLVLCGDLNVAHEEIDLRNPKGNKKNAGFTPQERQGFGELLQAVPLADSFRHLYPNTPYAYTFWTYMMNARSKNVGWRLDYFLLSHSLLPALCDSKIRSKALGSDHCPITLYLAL
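0.75 nM APE1 + cpd, 15 min RT; start w/ 50 nM TAMRA/BHQ-2 THF-abasic dsDNA; kinetic fluor 525/598 nm ×3 reads @60 s; Δ(read3−read1); normalized to DMSO and NSC13755 control wells.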
BLM helicase inh = qHTS Assay for Inhibitors of Bloom's syndrome helicase (BLM) | 350,000 tested, 0.2% active | Potency, µM (top dose mostly 56.1 µM), for inactives: at the top dose activity change, negative = inhibition, usual class: inhibitors | RecQ-like DNA helicase BLM (Homo sapiens), P54132 | recombinant BLM DNA unwinding, fluorescence dequenching;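 also: plate controls were vehicle for no effect and no enzyme for full effect; nearly all actives have a fitted effect of over 35% in size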
* marks the source's active call; other numbers are inactive results; i = inactive; ? = inconclusive; / = no result given; ! = a repeat was not active; [ ] = remark or other dose. Compounds with a hit are over-represented: about 1% of the library has one in this group of screens. Calls follow the shape of the dose curve; as a rule, active = well fitted curve in the direction sought with a large enough effect; inconclusive = small, poorly fitted or top-dose-only effect, or another doubt; inactive = no such curve, though single readings can be large; an effect the other way counts as inactive or inconclusive. Unless noted, % is scaled to controls: 0 for no effect and ±100 for the full control effect; potency is read from the fitted curve at half-maximal effect.

SMILES | RECQ1 inh | L3MBTL1 block | FEN1 inh | WRN helicase inh | APEX1 inh | BLM helicase inh
CSc1nsc(/C=C/Nc2ccc(C(=O)O)cc2)c1C#N | -6% | -13% | -7% | -6% | ? | 28µM*
O=C(CCCN1C(=O)/C(=C/c2cccc(Br)c2)SC1=S)NCCCN1CCOCC1 | / | / | -3% | -3% | 24% | -1%
c1ccc(C2CN3CCSC3=N2)cc1 (stereo not given) | -6% | 4% | -12% | / | -3% | -2%
O=C(O)c1ccc(CSc2nnc(-c3cccc([S+](=O)([O-])NC4CCCC4)c3)n2-c2ccccc2)cc1 | / | / | / | / | 32% | /
NC(N)=NCC1COC2(CCCCC2)O1 (stereo not given) | / | / | / | / | 5%[21 µM] | /
CC1CCCN(S(=O)(=O)c2ccc3c(c2)CCN3C(=O)CCC(=O)O)C1 (stereo not given) | / | / | 18% | / | / | 0%
CCOc1ccccc1NC(=O)CSc1cn(CC(=O)N2CCCCCC2)c2ccccc12 | / | / | -3% | / | / | -8%
Cc1oc(C)c2c(=O)ccc3c(c12)OC(N)=C(C#N)C3c1ccc(F)cc1 (stereo not given) | -4% | 28µM* | -22% | -34% | 1% | 6%
CCCCc1c(-c2ccccc2OC)ncn1CCc1ccccc1Cl | / | / | / | -10% | / | /
O=C(c1ccc(-n2cccn2)cc1)N1CCc2c([nH]c3ccccc23)C1c1ccccn1 (stereo not given) | 6% | -6% | 0% | -2% | 0% | 13µM*
CCOC(=O)c1cc(-c2ccccc2)n(CC2CC(c3ccc(OC)cc3)=NO2)n1 (stereo not given) | / | 1% | -23% | -5% | -13% | -8%
CS(=O)(=O)C1=NSC2=NC(=O)/C(=C\c3cccn3-c3ccccc3Cl)C(=N)N21 | 25µM* | -4% | ? | -10%[11.6 µM] | -8% | -29%
O=C1NC(=S)N/C1=C/c1ccc(-c2c(Br)cc([N+](=O)[O-])cc2Br)o1 | -29% | ? | / | / | -11% | -15%
CN(CCc1ccccc1)C(=O)c1cccc(NC(=O)Cc2cccc(NC(=O)C3CCCN(C(=O)c4ccccc4)C3)c2)c1 (stereo not given) | / | / | -5% | 3% | / | /
CCCCC(NC(=O)Cc1c(C)c2cc3c(C)c(C)oc3c(C)c2oc1=O)C(=O)O (stereo not given) | / | / | 5% | -3% | 13% | 2%
N#Cc1c(-c2ccc(OCCOCCOCCNC(=O)CCCC[C@@H]3SC[C@@H]4NC(=O)N[C@@H]43)cc2)no[n+]1[O-] | / | / | / | / | -6% | /
O=C(NCc1ccccn1)c1ccc(-c2ccccc2)cc1 | -6% | 2% | -16% | -16% | 1% | -7%
CCCCNC(=O)N1CCN(c2ccnc3cc(Cl)ccc23)CC1 | / | / | ? | 50µM* | -12% | 1%
O=C(C#Cc1ccccc1)c1ccccc1 | / | / | / | 45µM* | / | /
Cc1cc(C)c(S(=O)(=O)ON2C(=O)c3ccccc3C2=O)cc1C | i | 11% | -15% | 35µM* | 16% | -7%
Cc1ccnc2c1ccc1c(C)ccnc12 | / | -86% | 25µM* | 5% | 3% | /
CN(C)c1ccc(/C=C2\C=Cc3cc([N+](=O)[O-])ccc32)cc1 | / | / | 1% | / | / | /
COC(=O)c1ccccc1NC(=O)c1noc2c1CCCC2 | -5% | 12% | -10% | -3% | -3% | -1%
Cc1[nH]c2ccccc2c1C1=CC(=O)C=CC1=O | / | / | -15% | 56µM* | / | /
CC(C)=CCn1c2ccc(NC(=S)NC3CC3)cc2c(=O)n1C | / | / | / | 2% | / | /
SMILES | RECQ1 inh | L3MBTL1 block | FEN1 inh | WRN helicase inh | APEX1 inh | BLM helicase inh
Cc1cc(C)c2c(CN3CCCC3)cc(=O)oc2c1 | / | / | / | -16% | / | /
O=C(COc1ccc(/C=N/NC(=O)c2ccc(O)cc2)cc1)Nc1cccc([N+](=O)[O-])c1 | -11% | 21% | ? | ? | 1% | 18µM*
NC(=O)[C@@H]1CC2(CC(c3cccc(NC(=O)[C@H]4CCC(=O)N4)c3)=NO2)CN1C(=O)c1ccc(Cl)cc1 (stereo not given in full) | i | / | -7% | 11% | 4% | 1%
CCn1c(C)nc2cc(C(=O)N/N=C/c3ccc(O)c(O)c3O)ccc21 | 10% | 2.2µM* | ? | 18µM* | -9% | 6.3µM*
CC1=NN(c2ccc(Cl)c(C(=O)O)c2)C(=O)C1 | 9% | ? | ? | ? | ? | -10%
C#CCOCCOCCOCCNc1nc(N2CCN(C(=O)CCCCCCCCCCNC(=O)[C@H]([C@@H](C)CC)n3cc(CCCCN=C(N)N)nn3)CC2)nc(N2CCN(C(=O)CCCCCCCCCCNC(=O)[C@H](CCCCN)n3cc(C)nn3)CC2)n1 | / | -9% | 25µM* | 28µM* | ? | /
O=c1[nH]c2ccc(S(=O)(=O)N3CCN(c4ccccc4)CC3)cc2[nH]c1=O | -9% | -6% | 56µM* | ? | -5% | ?
O=C(/C=C/c1ccc(/C=C/C(=O)Nc2ccc(C3=NCCN3)cc2)cc1)Nc1ccc(C2=NCCN2)cc1 | -29% | / | / | / | 32µM* | ?
CC[C@@]1(O)C[C@H](O[C@H]2C[C@@H](N(C)C)[C@@H](O[C@H]3C[C@@H](O)[C@@H](O[C@H]4CCC(=O)[C@@H](C)O4)[C@@H](C)O3)[C@@H](C)O2)c2c(cc3c(c2O)C(=O)c2c(O)cccc2C3=O)[C@H]1C(=O)OC | / | / | / | / | / | 43%
CCCCOc1ccc(CNC(=O)c2ccc(NC(=O)N3CCSc4ncccc43)cc2)cc1 | / | / | -1% | / | / | 3%
Cn1nc(-c2ccccn2)nc2c(=O)n(C)c(=O)nc1-2 | 4.5µM* | / | -5% | -8% | ? | 1µM*
COc1ccc(Nc2ccnc3ccccc23)cc1 | i | 10% | -22% | -6% | 1% | 0%
COc1ccc(-c2ccc(/C=N/NC(=O)c3cccnc3)o2)c([N+](=O)[O-])c1 | 4µM* | 4% | -3% | -9% | ? | -14%
CCCCC[C@H](O)/C=C/[C@H]1[C@H](O)CC(O)[C@@H]1C/C=C\CCCC(=O)O (stereo not given in full) | 14% | / | / | / | -2% | /
O=C(N/N=C/C=C\c1ccco1)c1ccccn1 | ? | 28µM* | ? | 35µM* | ? | ?
O=C(NCCn1cc(SCc2ccc(Br)cc2)c2ccccc21)c1cccs1 | / | / | 1% | / | / | -11%
CCOC(=O)C1Nc2ccc(C(=O)O)cc2C2C=CCC12 (stereo not given) | / | -8%[2.29 µM] | 20µM* | 28µM* | -9% | 9%
O=c1c2ccccc2[nH]c2ccc(O)cc12 | / | / | ? | 50µM* | ? | -14%
COc1ccc(Cl)cc1NC(=O)NN1CCN(C)CC1 | / | / | -4% | 14% | 13µM* | -18%
